In the antibiotic and cytotoxicity screens of Wong et al. (2023) one finds cytotoxicity call data, which are given here for 40 molecules.

Out of some 39,000 compounds screened, about 1,500 (3.8%) were called active. The sample holds actives, similar compounds and a random draw of the others, so the mix is not that of the screen.

This assay concerns HSkMC (human skeletal muscle cells). Kind of assay: cytotoxicity call (relative viability < 0.9). As to conditions: 10 µM.
Turning to `C[C@@H]1CCCCO[C@@H](CN(C)C(=O)Nc2cccc3ccccc23)[C@H](C)CN([C@H](C)CO)C(=O)c2cc(NC(=O)Nc3ccc(C(F)(F)F)cc3)ccc2O1`, the cytotoxicity call was “inactive”.
For the molecule `C[C@@H]1CN([C@H](C)CO)C(=O)c2cc(NC(=O)Nc3ccc(C(F)(F)F)cc3)ccc2O[C@H]1CN(C)S(=O)(=O)c1ccc(Cl)cc1`, the cytotoxicity call was “inactive”.
Take `C[C@@H]1CN([C@@H](C)CO)C(=O)Cc2cc(NC(=O)CCN3CCOCC3)ccc2O[C@H]1CN(C)S(=O)(=O)c1cccs1`: the cytotoxicity call is “inactive”.
`C[C@@H]1CN([C@@H](C)CO)C(=O)Cc2cc(NC(=O)Nc3ccc(C(F)(F)F)cc3)ccc2O[C@@H]1CN(C)S(C)(=O)=O`: the cytotoxicity call was “inactive”.
As for `C[C@@H]1CN([C@H](C)CO)C(=O)c2cc(NC(=O)Nc3ccc(F)cc3)ccc2O[C@@H](C)CCCCO[C@H]1CN(C)Cc1ccccc1`, the cytotoxicity call was “active”.
Consider `C[C@@H]1CN([C@H](C)CO)C(=O)c2cc(NC(=O)CCCN(C)C)ccc2O[C@H]1CN(C)S(=O)(=O)c1ccccc1`, for which the cytotoxicity call was “inactive”.
On to `C[C@H]1CN([C@@H](C)CO)C(=O)c2cccc(NC(=O)Nc3ccc(C(F)(F)F)cc3)c2O[C@H]1CN(C)Cc1ccccc1`, for which the cytotoxicity call is “inactive”.
Take `CCC(=O)Nc1ccc2c(c1)OC[C@H](C)N(C(=O)CN1CCOCC1)C[C@@H](C)[C@H](OC)CN(C)C2=O`: the cytotoxicity call is “inactive”.
In the case of `C[C@H]1CN([C@@H](C)CO)C(=O)Cc2cc(NS(C)(=O)=O)ccc2O[C@H]1CN(C)Cc1ccc(C(F)(F)F)cc1`, the cytotoxicity call is “inactive”.
Take `O=C(C[C@H]1C[C@@H]2c3cc(NS(=O)(=O)c4ccc(F)cc4)ccc3O[C@@H]2[C@H](CO)O1)NC1CCCCC1`: the cytotoxicity call is “inactive”.
Consider `C[C@@H]1CN([C@@H](C)CO)C(=O)Cc2cc(NS(=O)(=O)c3ccccc3)ccc2O[C@H]1CN(C)Cc1ccc(Oc2ccccc2)cc1`, for which the cytotoxicity call is “inactive”.
`COc1ccc(NC(=O)Nc2ccc3c(c2)C(=O)N([C@H](C)CO)C[C@@H](C)[C@@H](CN(C)Cc2ccc(Oc4ccccc4)cc2)O3)cc1`: the cytotoxicity call was “inactive”.
Next, `C[C@H]1CN([C@@H](C)CO)C(=O)c2cccc(NC(=O)Nc3ccc(F)cc3)c2O[C@H]1CN(C)Cc1ccc(Cl)c(Cl)c1`: “inactive”; `Cc1ccc(S(=O)(=O)Nc2ccc3c(c2)C(=O)N([C@@H](C)CO)C[C@H](C)[C@@H](CN(C)Cc2ccc(Cl)c(Cl)c2)OCCCC[C@@H](C)O3)cc1`: “active”.
As to `COc1ccccc1-c1cccc(-c2nc(C(=O)NCc3ccncc3)cc3c2[C@@H](CCO)N([S@@](=O)C(C)(C)C)C3)c1`, the cytotoxicity call was “inactive”.
Turning to `CC(C)NC(=O)N(C)C[C@@H]1Oc2ccc(NS(=O)(=O)c3cccs3)cc2C(=O)N([C@H](C)CO)C[C@@H]1C`, the cytotoxicity call was “inactive”.
Next, `COC1=CC(=O)C(O)=CC1=CC=Cc1ccccc1`: “active”; `COc1ccc(CN(C)C[C@H]2Oc3c(NC(=O)Nc4ccc(C(F)(F)F)cc4)cccc3C(=O)N([C@H](C)CO)C[C@@H]2C)cc1`: “active”; `COc1ccc(C#Cc2ccc3c(c2)[C@]2(C(=O)N3)[C@H](C(N)=O)[C@H]3C(=O)O[C@H](c4ccccc4)[C@H](c4ccccc4)N3[C@@H]2c2ccc(OCCO)cc2)cc1`: “inactive”.
Next, `O=C(/C=C/c1cc2c(cc1Br)OCCO2)c1c(-c2ccccc2)c2cc(Cl)ccc2[nH]c1=O`: “active”; `C[C@@H]1CN([C@H](C)CO)C(=O)c2cc(NC(=O)Nc3ccc(C(F)(F)F)cc3)ccc2O[C@@H](C)CCCCO[C@@H]1CN(C)Cc1ccc2c(c1)OCO2`: “active”; `C[C@H](CO)N1C[C@H](C)[C@H](CN(C)C(=O)Nc2ccc(F)cc2)OCCCC[C@H](C)Oc2ccc(NC(=O)Nc3ccc4c(c3)OCO4)cc2C1=O`: “inactive”.
Take `O=C(O)[C@H](O)c1ccc(F)cc1`: the cytotoxicity call was “inactive”.
Take `COc1ccc([Si](C)(C)[C@@H]2[C@@H](CCn3cc([C@H](O)c4ccccc4)nn3)O[C@]3(C(=O)N(C)c4c(Br)cc(C)cc43)[C@H]2C)cc1`: the cytotoxicity call is “active”.
With `C[C@@H]1CN([C@H](C)CO)C(=O)c2cc(NC(=O)Cn3cnnn3)ccc2O[C@H]1CN(C)Cc1ccc(-c2ccccc2)cc1`, the cytotoxicity call is “inactive”.
For the molecule `Cc1noc(C)c1S(=O)(=O)N(C)C[C@H]1OCCCC[C@H](C)Oc2ccc(NS(=O)(=O)c3cn(C)cn3)cc2C(=O)N([C@H](C)CO)C[C@@H]1C`, the cytotoxicity call was “inactive”.
On to `C[C@@H]1CN([C@H](C)CO)C(=O)Cc2cc(NC(=O)Nc3ccc(F)cc3)ccc2O[C@H]1CN(C)C(=O)Nc1ccc(C(F)(F)F)cc1`, for which the cytotoxicity call was “inactive”.
Consider `C[C@H]1[C@@H](O)[C@@H](C)\C=C/C=C\C=C/C=C\C=C/C=C\C=C/[C@@H](O[C@H]2O[C@H](C)[C@@H](O)[C@H](N)[C@@H]2O)C[C@H]2O[C@](O)(C[C@@H](O)C[C@@H](O)[C@@H](O)CC[C@@H](O)C[C@@H](O)CC(=O)O[C@H]1C)C[C@@H](O)[C@@H]2C(=O)O`, for which the cytotoxicity call is “inactive”.
Next, `C[C@@H]1CCCCO[C@@H](CN(C)S(=O)(=O)c2cccs2)[C@H](C)CN([C@H](C)CO)C(=O)c2cc(NC(=O)CCC(F)(F)F)ccc2O1`: “inactive”.
With `CC(C)NC(=O)N1Cc2cc(C(=O)NC3CCCCC3)nc(-c3cccc(-c4cccnc4)c3)c2[C@@H]1CCO`, the cytotoxicity call is “inactive”.
Consider `C[C@@H]1CCCCO[C@H](CN(C)Cc2ccc(Cl)c(Cl)c2)[C@@H](C)CN([C@H](C)CO)C(=O)c2cc(NS(=O)(=O)c3ccc(F)cc3)ccc2O1`, for which the cytotoxicity call was “inactive”.
In the case of `C[C@H](CO)N1C[C@H](C)[C@@H](CN(C)S(=O)(=O)c2ccccc2)Oc2ccc(NS(=O)(=O)c3ccc(F)cc3)cc2CC1=O`, the cytotoxicity call was “inactive”.
As to `C[C@@H]1CN([C@@H](C)CO)C(=O)c2cc(NC(=O)c3ccccc3)ccc2O[C@@H](C)CCCCO[C@@H]1CN(C)C(=O)NC1CCCCC1`, the cytotoxicity call is “inactive”.
Take `Cc1noc(C)c1NC(=O)Nc1ccc2c(c1)C(=O)N([C@@H](C)CO)C[C@H](C)[C@H](CN(C)C(=O)Nc1ccccc1)OCCCC[C@H](C)O2`: the cytotoxicity call is “inactive”.
As to `C[C@H]1CN([C@@H](C)CO)C(=O)c2cccc(NC(=O)Nc3cccc4ccccc34)c2O[C@H]1CN(C)Cc1ccc(Oc2ccccc2)cc1`, the cytotoxicity call was “inactive”.
Consider `Cc1ccc(S(=O)(=O)N(C)C[C@@H]2OCCCC[C@@H](C)Oc3ccc(NS(=O)(=O)c4ccc(F)cc4)cc3C(=O)N([C@H](C)CO)C[C@H]2C)cc1`, for which the cytotoxicity call was “active”.
Consider `CCc1cccc(C(C)C)c1NC(=O)Nc1ccccc1`, for which the cytotoxicity call is “inactive”.
Turning to `COc1ccc(NC(=O)Nc2ccc3c(c2)[C@@H]2C[C@@H](CC(=O)NCc4ccncc4)O[C@H](CO)[C@@H]2O3)cc1`, the cytotoxicity call was “inactive”.
Next, `C[C@@H]1CN([C@H](C)CO)C(=O)Cc2cc(NC(=O)Cc3ccccc3)ccc2O[C@H]1CN(C)S(=O)(=O)c1cccs1`: “inactive”; `O=[N+]([O-])c1ccc(/C=C/CN(C/C=C/c2ccc([N+](=O)[O-])cc2)CCCNS(=O)(=O)c2cccc3cnccc23)cc1`: “inactive”.
